Inconclusive results are not listed. A call without a number means that no potency is given here. Active and inactive are the calls of the source. The call rests on the fitted dose curve; in most records, active means well fitted inhibition curve with a large enough effect; inconclusive means small, poorly fitted or top-dose-only effect; inactive means flat fitted curve, though single readings scatter.
Columns and labels:
Test in all cases: qHTS profiling for inhibitors of Plasmodium falciparum proliferation (AID 504749); further: nearly all actives have a fitted effect of over 60% in size
Conditions in all cases: P. falciparum in erythrocytes, SYBR Green DNA, 72 h; series mostly up to 28.7 µM
CP291 = test system: CP291
Outline: (§1)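 P. falciparum-infected erythrocytes (0.3% parasitemia, 2.5% hematocrit final) were exposed to compounds for 72 h at 37 C in 5% CO2, then lysed with SYBR Green buffer overnight at room temperature; parasite DNA fluorescence was normalized to artemisinin and DMSO controls.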

CP305 = test system: CP305
Outline: as §1

CP315 = test system: CP315
Outline: as §1

CP325 = test system: CP325
Outline: as §1

CP329 = test system: CP329
Outline: as §1

CP335 = test system: CP335
Outline: as §1

DFO2036 = test system: DFO2036
Outline: as §1

DIV17 = test system: DIV17
Outline: as §1

DIV14 = test system: DIV14
Outline: as §1

CP297 = test system: CP297
Outline: as §1
Potency means the concentration at half of the fitted maximal effect.

Row | Structure (SMILES) | Potency (CP291) | Potency (CP305) | Potency (CP315) | Potency (CP325) | Potency (CP329) | Potency (CP335) | Potency (DFO2036) | Potency (DIV17) | Potency (DIV14) | Potency (CP297)
1 | c1cnc(N2CCN(Cc3ccc4c(c3)OCO4)CC2)nc1 | inactive | inactive | inactive | inactive | inactive | inactive | inactive | inactive |  | 
2 | NC(N)=NC(=O)Cc1c(Cl)cccc1Cl |  |  |  |  | 6.01 µM (active) | 9.53 µM (active) | 10 µM (active) | inactive | inactive | 
3 | Cc1nc2sccn2c(=O)c1CCN1CCC(=C(c2ccc(F)cc2)c2ccc(F)cc2)CC1 |  | inactive | inactive | inactive | inactive |  |  | 16.9 µM (active) |  | 
4 | CCc1cccc(N(C)C(N)=Nc2cccc3ccccc23)c1 |  |  | inactive |  |  |  |  | 1.35 µM (active) | 1.51 µM (active) | 
5 | OC(CCN1CCCCC1)(c1ccccc1)C1CCCCC1 (configuration not stated) |  | inactive | inactive | inactive | inactive |  | inactive |  |  | inactive
6 | C=CCc1ccccc1OCC(O)CNC(C)C (configuration not stated) |  |  |  |  |  |  |  | 8.49 µM (active) | 8.49 µM (active) | 
7 | CC(C)COCC(CN(Cc1ccccc1)c1ccccc1)N1CCCC1 (configuration not stated) |  |  |  | inactive | inactive |  |  | inactive | inactive | 
8 | CCN(CC)CCNC(=O)c1cc(S(C)(=O)=O)ccc1OC |  |  |  |  |  | inactive | inactive |  |  | 
9 | Cc1nc2ccccn2c(=O)c1CCN1CCC(C(=O)c2ccc(F)cc2)CC1 |  | inactive | inactive | inactive | inactive |  | inactive |  | 6.75 µM (active) | inactive
10 | O=C1NCN(c2ccccc2)C12CCN(CCCC(c1ccc(F)cc1)c1ccc(F)cc1)CC2 |  | 7.57 µM (active) |  |  | 4.78 µM (active) | 4.78 µM (active) | 7.08 µM (active) | 6.75 µM (active) | 7.57 µM (active) | 
11 | CN(C)CCN(Cc1cccs1)c1ccccn1 |  |  | inactive |  |  | 8.49 µM (active) |  | 6.01 µM (active) | 6.75 µM (active) | 3.38 µM (active)
12 | CCC(=O)c1ccc2c(c1)N(CCCN(C)C)c1ccccc1S2 |  |  | inactive |  |  |  |  | 4.78 µM (active) | 6.01 µM (active) | inactive
13 | CN(C(=O)CCCOc1ccc2[nH]c(=O)ccc2c1)C1CCCCC1 |  | inactive | inactive | inactive | inactive | inactive | inactive |  |  | 
14 | CN(C)C/C=C(/c1ccc(Br)cc1)c1cccnc1 |  | inactive | inactive | inactive | inactive | inactive | inactive | inactive |  | 
15 | CCOC(=O)C1=C(C)NC(C)=C(C(=O)OC)C1c1cccc(Cl)c1Cl (configuration not stated) |  | inactive | inactive | inactive |  |  | inactive | inactive | inactive | inactive
16 | CCCC(C(=O)OCCN(CC)CC)(c1ccccc1)c1ccccc1 | 13.5 µM (active) |  |  |  |  | 8.49 µM (active) |  | 7.57 µM (active) | 8.49 µM (active) | 
17 | O=C(O)CN(CCN(CC(=O)O)CC(=O)O)CCN(CC(=O)O)CC(=O)O |  |  | inactive | inactive | inactive | inactive | inactive |  | inactive | inactive
18 | COc1ccc(CN(CCN(C)C)c2ccccn2)cc1 | inactive | inactive | inactive | inactive | inactive |  | inactive |  |  | 
19 | COCCOC(=O)C1=C(C)NC(C)=C(C(=O)OC(C)C)C1c1cccc([N+](=O)[O-])c1 (configuration not stated) |  |  |  |  | inactive | 4.78 µM (active) |  | 13.5 µM (active) | 13.5 µM (active) | 
20 | CCCCCCCC/C=C\CCCCCCCC(=O)NCc1ccc(O)c(OC)c1 |  | inactive | inactive | inactive | inactive |  |  | inactive |  | inactive
21 | O=C(CCCN1CCC(O)(c2cccc(C(F)(F)F)c2)CC1)c1ccc(F)cc1 |  |  |  |  |  | 9.53 µM (active) | 10 µM (active) | 13.5 µM (active) | 6.75 µM (active) | 
22 | CN(C)CCCN1c2ccccc2Sc2ccccc21 |  |  |  |  |  |  |  | 2.87 µM (active) | 1.81 µM (active) | inactive
23 | CN1CCN(CC(=O)N2c3ccccc3C(=O)Nc3cccnc32)CC1 | inactive | inactive | inactive | inactive | inactive | inactive | inactive | inactive | inactive | 
24 | CN(C)CC[C@@H](c1ccc(Br)cc1)c1ccccn1 |  | inactive | inactive | inactive |  |  | inactive | 7.57 µM (active) | 3.79 µM (active) | 
25 | COc1cc(C(=O)OCCCN2CCCN(CCCOC(=O)c3cc(OC)c(OC)c(OC)c3)CC2)cc(OC)c1OC |  |  |  |  |  | 4.78 µM (active) |  | 12 µM (active) | 9.53 µM (active) | 
26 | CC1=C(C)C(=O)C(CCCCC#CCCCC#CCO)=C(C)C1=O |  |  |  |  |  | 13.5 µM (active) |  | 6.01 µM (active) | 5.36 µM (active) | 15.1 µM (active)
27 | NC(=Nc1ccccc1)Nc1ccccc1 | inactive | inactive | inactive | inactive | inactive | inactive | inactive | inactive |  | 
28 | CN(C)CC/C=C1\c2ccccc2COc2ccccc21 |  |  | inactive |  |  |  | inactive |  |  | inactive
29 | COc1ccc(CCN(C)CCCC(C#N)(c2cc(OC)c(OC)c(OC)c2)C(C)C)cc1OC (configuration not stated) |  |  |  |  |  |  |  | 13.5 µM (active) |  | 
30 | CCCN1C[C@H](CSC)C[C@@H]2c3cccc4[nH]cc(c34)C[C@H]21 |  | inactive | inactive | inactive | inactive |  | inactive | 7.57 µM (active) |  | inactive
